Measurements as given in PMC7862700, “An all-to-all approach to the identification of sequence-specific readers for epigenetic DNA modifications on cytosine”.

What was measured:
Experiment in all cases: DAPPL (digital affinity profiling via proximity ligation, sequencing); 10 mM Tris-HCl pH 7.5, 50 mM NaCl, 1 mM DTT, 4% glycerol, room temperature, 30 min; GST-TFs on glutathione beads, 16-mer random dsDNA library, 0.1% formaldehyde crosslink after washing; high values mean tight binding
FEV = target: T1, FEV (Homo sapiens, UniProt Q99581 1-238); settings: protein: recombinant; tags: N-terminal GST; dsDNA, one strand shown
T1 sequence: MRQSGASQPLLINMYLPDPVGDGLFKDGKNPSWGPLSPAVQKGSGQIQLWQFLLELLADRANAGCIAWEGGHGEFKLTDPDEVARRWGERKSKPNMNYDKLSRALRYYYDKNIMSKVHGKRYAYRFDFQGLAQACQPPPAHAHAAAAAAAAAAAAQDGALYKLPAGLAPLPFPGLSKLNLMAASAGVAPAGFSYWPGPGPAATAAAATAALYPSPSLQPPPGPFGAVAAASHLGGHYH
Outline: (§1)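 The binding signal reported is, for every hexamer, its read frequency for a factor over its read frequency for the tag-only sample. Reads came from pools of yeast-expressed, GST-fused human transcription factors on glutathione beads, barcoded with DNA and mixed with that sample, which were incubated with 200 nmole of a random double-stranded 16-mer DNA library in Tris/NaCl/DTT/glycerol buffer at room temperature for 30 min. After washing, the pools were crosslinked with 0.1% formaldehyde, proximity-ligated with BsaI/T4 ligase for 1 h at 37 °C, PCR-amplified and sequenced on an Illumina NextSeq500.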

ETV5 = ETV5 (Homo sapiens, UniProt P41161 1-510); settings: protein: recombinant; tags: N-terminal GST; dsDNA, one strand shown
ETV5, sequence (P41161 whole entry): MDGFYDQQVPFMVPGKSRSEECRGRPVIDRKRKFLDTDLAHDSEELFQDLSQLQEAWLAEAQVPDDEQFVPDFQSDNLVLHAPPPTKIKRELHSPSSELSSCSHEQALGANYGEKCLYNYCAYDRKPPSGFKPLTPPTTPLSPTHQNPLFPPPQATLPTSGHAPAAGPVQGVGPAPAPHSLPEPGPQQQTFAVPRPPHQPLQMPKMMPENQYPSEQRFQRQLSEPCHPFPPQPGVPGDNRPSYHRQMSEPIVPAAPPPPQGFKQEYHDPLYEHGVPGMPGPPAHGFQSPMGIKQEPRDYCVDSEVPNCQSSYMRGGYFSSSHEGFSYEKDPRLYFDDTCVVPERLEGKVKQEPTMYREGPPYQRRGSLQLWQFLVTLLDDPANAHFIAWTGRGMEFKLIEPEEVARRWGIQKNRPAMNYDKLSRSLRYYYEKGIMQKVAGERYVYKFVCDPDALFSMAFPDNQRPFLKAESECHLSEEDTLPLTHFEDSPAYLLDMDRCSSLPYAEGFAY
Outline: as §1

HSF1 = HSF1 (Homo sapiens, UniProt Q00613 1-529); settings: protein: recombinant; tags: N-terminal GST; chain copies: 3; dsDNA, one strand shown
HSF1, sequence (Q00613 whole entry): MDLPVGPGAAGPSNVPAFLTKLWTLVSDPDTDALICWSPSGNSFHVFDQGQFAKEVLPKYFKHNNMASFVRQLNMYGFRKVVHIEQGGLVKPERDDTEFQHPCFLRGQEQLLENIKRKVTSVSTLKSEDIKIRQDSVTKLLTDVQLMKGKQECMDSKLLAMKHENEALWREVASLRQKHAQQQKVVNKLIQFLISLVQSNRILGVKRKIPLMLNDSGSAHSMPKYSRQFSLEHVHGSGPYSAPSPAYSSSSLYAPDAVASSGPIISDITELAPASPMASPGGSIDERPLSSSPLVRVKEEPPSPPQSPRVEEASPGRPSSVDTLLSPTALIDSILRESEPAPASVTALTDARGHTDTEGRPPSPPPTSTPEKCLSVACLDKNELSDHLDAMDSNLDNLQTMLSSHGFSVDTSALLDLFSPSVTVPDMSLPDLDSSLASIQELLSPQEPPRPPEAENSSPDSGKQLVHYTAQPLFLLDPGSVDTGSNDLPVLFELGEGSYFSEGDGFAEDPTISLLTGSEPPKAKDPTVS
Outline: as §1

SPIC = target: T2, SPIC (Homo sapiens, UniProt Q8N5J4 1-248); settings: protein: recombinant; tags: N-terminal GST; dsDNA, one strand shown
T2 sequence: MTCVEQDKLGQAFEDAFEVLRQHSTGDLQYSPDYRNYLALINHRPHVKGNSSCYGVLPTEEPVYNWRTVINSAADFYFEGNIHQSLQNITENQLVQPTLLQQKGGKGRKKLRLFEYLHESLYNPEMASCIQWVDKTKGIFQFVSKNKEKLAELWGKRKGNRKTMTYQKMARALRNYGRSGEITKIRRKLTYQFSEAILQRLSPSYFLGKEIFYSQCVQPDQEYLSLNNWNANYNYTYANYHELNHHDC
Outline: as §1

ELF4 = ELF4 (Homo sapiens, UniProt Q99607 1-663); settings: protein: recombinant; tags: N-terminal GST; dsDNA, one strand shown
ELF4, sequence (Q99607 whole entry): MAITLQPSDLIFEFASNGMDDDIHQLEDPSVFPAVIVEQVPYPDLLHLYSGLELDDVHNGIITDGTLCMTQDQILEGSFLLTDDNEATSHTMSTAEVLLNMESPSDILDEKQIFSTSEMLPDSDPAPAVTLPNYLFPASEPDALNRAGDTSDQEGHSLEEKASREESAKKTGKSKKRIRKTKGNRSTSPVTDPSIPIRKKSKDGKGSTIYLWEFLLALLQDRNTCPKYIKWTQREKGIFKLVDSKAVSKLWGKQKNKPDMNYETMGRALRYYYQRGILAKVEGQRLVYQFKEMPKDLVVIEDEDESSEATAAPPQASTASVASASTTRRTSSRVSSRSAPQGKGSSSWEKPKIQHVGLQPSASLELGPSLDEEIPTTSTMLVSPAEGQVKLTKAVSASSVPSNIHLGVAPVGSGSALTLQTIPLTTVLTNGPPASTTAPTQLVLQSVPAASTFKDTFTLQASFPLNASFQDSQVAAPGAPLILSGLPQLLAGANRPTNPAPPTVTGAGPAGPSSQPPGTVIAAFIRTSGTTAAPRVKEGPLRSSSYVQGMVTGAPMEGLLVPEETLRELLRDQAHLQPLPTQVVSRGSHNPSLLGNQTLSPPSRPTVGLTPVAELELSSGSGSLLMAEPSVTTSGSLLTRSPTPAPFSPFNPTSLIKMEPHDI
Outline: as §1

ELK4 = target: T3, ELK4 (Homo sapiens, UniProt P28324-2 1-405); settings: protein: recombinant; tags: N-terminal GST; dsDNA, one strand shown
T3 sequence: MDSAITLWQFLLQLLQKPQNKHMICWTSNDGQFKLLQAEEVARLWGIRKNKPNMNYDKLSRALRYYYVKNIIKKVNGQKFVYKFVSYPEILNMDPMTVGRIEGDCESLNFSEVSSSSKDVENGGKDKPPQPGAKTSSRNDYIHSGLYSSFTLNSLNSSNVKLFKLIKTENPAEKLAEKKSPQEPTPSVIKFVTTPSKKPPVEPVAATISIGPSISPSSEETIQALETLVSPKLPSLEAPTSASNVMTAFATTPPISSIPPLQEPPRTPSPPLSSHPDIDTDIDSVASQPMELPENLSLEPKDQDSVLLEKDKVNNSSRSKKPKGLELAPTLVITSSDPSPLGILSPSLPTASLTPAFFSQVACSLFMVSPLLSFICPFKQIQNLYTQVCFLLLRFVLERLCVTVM
Outline: as §1

ELF3 = target: T4, ELF3 (Homo sapiens, UniProt P78545 1-371); settings: protein: recombinant; tags: N-terminal GST; dsDNA, one strand shown
T4 sequence: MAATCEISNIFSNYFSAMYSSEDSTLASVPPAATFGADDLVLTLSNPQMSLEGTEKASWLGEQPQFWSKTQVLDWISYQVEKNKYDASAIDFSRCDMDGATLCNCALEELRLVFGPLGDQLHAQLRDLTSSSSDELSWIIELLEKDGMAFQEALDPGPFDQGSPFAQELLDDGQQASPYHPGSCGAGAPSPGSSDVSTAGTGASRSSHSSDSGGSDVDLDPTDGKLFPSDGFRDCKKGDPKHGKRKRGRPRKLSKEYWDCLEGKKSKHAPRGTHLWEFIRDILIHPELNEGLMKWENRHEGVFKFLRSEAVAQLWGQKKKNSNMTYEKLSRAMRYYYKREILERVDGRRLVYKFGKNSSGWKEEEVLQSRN
Outline: as §1

CRX = CRX (Homo sapiens, UniProt O43186 1-299); settings: protein: recombinant; tags: N-terminal GST; dsDNA, one strand shown
CRX, sequence (O43186 whole entry): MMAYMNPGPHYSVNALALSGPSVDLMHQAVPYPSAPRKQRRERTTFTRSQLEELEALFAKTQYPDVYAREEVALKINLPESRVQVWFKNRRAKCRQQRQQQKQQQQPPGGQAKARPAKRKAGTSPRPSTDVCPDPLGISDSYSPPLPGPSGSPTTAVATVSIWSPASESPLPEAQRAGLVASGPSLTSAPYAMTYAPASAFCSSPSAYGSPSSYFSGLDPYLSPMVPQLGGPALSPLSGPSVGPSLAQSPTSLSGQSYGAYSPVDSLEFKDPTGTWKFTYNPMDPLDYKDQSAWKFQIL
Outline: as §1

ETV1 = ETV1 (Homo sapiens, UniProt P50549 1-477); settings: protein: recombinant; tags: N-terminal GST; dsDNA, one strand shown
ETV1, sequence (P50549 whole entry): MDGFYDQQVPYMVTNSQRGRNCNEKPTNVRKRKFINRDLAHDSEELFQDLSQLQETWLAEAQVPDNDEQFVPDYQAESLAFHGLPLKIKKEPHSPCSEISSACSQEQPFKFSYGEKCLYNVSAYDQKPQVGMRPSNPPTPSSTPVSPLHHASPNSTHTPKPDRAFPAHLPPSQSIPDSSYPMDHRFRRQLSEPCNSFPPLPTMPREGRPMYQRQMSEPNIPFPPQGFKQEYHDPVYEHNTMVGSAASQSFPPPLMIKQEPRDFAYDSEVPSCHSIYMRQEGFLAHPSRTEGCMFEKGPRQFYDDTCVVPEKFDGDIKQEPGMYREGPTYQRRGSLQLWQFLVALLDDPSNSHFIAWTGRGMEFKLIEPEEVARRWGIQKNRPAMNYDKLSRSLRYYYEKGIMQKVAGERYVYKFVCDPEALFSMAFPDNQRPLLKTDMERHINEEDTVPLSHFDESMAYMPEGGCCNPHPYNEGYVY
Outline: as §1

ERF = target: T5, ERF (Homo sapiens, UniProt P50548 1-548); settings: protein: recombinant; tags: N-terminal GST; dsDNA, one strand shown
T5 sequence: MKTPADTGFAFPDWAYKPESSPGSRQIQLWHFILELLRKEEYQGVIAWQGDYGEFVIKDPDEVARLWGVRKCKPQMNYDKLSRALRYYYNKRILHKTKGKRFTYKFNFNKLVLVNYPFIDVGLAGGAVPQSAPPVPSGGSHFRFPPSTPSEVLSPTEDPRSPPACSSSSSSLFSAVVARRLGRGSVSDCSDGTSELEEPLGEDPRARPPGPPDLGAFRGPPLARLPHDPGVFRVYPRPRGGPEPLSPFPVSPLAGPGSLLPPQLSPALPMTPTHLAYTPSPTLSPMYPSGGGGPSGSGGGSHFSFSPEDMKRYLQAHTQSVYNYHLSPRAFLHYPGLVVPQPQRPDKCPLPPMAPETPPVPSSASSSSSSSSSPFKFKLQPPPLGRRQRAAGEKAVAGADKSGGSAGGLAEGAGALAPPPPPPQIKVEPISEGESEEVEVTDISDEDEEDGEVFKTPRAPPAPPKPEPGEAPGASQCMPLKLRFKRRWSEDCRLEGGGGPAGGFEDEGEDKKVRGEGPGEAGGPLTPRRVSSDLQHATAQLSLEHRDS
Outline: as §1

ETV3L = target: T6, ETV3L (Homo sapiens, UniProt Q6ZN32 1-361); settings: protein: recombinant; tags: N-terminal GST; dsDNA, one strand shown
T6 sequence: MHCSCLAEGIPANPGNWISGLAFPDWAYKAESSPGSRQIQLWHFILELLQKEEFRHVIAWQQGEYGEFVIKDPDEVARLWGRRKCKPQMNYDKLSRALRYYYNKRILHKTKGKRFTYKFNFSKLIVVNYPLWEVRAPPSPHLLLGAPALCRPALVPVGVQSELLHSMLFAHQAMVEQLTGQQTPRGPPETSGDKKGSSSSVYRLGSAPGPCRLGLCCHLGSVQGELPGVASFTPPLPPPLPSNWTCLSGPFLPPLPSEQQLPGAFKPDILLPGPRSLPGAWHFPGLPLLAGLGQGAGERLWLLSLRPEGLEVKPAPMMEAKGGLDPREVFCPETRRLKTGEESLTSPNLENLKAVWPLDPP
Outline: as §1

ETS2 = target: T7, ETS2 (Homo sapiens, UniProt P15036 1-469); settings: protein: recombinant; tags: N-terminal GST; dsDNA, one strand shown
T7 sequence: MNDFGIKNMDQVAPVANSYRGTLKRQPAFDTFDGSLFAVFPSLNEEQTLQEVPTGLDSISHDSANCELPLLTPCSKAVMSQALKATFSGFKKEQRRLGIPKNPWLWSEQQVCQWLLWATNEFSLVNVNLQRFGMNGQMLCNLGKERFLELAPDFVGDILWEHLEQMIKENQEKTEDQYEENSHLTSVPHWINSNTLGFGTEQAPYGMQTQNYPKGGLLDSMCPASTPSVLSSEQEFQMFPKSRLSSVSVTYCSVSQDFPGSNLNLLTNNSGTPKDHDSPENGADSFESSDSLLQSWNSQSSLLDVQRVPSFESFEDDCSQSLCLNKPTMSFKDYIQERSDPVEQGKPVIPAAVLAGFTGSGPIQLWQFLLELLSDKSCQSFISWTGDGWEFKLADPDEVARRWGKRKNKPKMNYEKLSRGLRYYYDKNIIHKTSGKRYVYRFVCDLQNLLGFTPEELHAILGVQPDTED
Outline: as §1

SPDEF = target: T8, SPDEF (Homo sapiens, UniProt O95238 1-335); settings: protein: recombinant; tags: N-terminal GST; dsDNA, one strand shown
T8 sequence: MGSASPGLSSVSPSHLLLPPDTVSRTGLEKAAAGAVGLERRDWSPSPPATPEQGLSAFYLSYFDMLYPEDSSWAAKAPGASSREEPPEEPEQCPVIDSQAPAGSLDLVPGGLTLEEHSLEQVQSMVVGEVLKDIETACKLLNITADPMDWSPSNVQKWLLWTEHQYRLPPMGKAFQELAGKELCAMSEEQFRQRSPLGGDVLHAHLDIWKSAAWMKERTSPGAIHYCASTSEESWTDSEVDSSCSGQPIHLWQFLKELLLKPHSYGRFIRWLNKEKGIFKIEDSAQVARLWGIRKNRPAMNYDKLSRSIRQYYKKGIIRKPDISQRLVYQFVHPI
Outline: as §1

ETV7 = target: T9, ETV7 (Homo sapiens, UniProt Q9Y603 1-341); settings: protein: recombinant; tags: N-terminal GST; dsDNA, one strand shown
T9 sequence: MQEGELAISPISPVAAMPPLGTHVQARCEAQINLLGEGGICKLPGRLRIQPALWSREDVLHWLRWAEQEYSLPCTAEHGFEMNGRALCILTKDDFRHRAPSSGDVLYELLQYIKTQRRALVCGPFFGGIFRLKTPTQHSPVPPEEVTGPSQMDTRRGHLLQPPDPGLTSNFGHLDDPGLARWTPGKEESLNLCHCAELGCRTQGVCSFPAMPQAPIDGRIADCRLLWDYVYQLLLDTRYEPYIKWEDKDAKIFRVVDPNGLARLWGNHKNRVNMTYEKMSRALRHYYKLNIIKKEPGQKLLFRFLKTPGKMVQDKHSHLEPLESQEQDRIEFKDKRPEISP
Outline: as §1

ELF5 = target: T10, ELF5 (Homo sapiens, UniProt Q9UKW6-2 1-255); settings: protein: recombinant; tags: N-terminal GST; dsDNA, one strand shown
T10 sequence: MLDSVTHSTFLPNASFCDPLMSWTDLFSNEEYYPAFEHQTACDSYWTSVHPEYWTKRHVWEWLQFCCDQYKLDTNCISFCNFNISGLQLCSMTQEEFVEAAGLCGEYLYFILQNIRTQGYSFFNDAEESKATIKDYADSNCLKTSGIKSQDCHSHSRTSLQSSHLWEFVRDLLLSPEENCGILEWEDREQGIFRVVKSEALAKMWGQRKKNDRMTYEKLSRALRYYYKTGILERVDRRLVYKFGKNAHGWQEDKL
Outline: as §1

ETV3 = target: T11, ETV3 (Homo sapiens, UniProt P41162-2 1-143); settings: protein: recombinant; tags: N-terminal GST; dsDNA, one strand shown
T11 sequence: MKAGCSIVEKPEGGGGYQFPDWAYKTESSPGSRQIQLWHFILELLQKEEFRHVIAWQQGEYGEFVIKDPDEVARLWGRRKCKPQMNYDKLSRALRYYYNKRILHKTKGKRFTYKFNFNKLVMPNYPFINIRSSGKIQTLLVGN
Outline: as §1

ETV6 = ETV6 (Homo sapiens, UniProt P41212 1-452); settings: protein: recombinant; tags: N-terminal GST; dsDNA, one strand shown
ETV6, sequence (P41212 whole entry): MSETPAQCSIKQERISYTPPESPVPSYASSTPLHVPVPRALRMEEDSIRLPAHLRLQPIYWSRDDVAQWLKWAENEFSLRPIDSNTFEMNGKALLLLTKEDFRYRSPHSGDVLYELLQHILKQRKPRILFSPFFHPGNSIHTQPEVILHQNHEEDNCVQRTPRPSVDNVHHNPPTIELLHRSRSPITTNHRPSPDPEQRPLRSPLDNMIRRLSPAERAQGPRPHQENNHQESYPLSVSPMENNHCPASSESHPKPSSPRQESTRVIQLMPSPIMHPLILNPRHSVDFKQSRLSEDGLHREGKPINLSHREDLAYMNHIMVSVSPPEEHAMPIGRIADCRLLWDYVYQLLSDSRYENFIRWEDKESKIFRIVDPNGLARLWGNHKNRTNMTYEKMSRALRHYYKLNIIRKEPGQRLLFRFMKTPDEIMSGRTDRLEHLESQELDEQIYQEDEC
Outline: as §1

Sequence | binding signal (FEV) | binding signal (ETV5) | binding signal (HSF1) | binding signal (SPIC) | binding signal (ELF4) | binding signal (ELK4) | binding signal (ELF3) | binding signal (CRX) | binding signal (ETV1) | binding signal (ERF) | binding signal (ETV3L) | binding signal (ETS2) | binding signal (SPDEF) | binding signal (ETV7) | binding signal (ELF5) | binding signal (ETV3) | binding signal (ETV6)
AAAGTT | 1.01 fold enrichment (6-mer frequency, TF over GST control) | 1.16 fold enrichment (6-mer frequency, TF over GST control) | 1.43 fold enrichment (6-mer frequency, TF over GST control) | 1.03 fold enrichment (6-mer frequency, TF over GST control) | 1.14 fold enrichment (6-mer frequency, TF over GST control) | 1.19 fold enrichment (6-mer frequency, TF over GST control) | 1.1 fold enrichment (6-mer frequency, TF over GST control) | 1.22 fold enrichment (6-mer frequency, TF over GST control) | 1.07 fold enrichment (6-mer frequency, TF over GST control) | 1.08 fold enrichment (6-mer frequency, TF over GST control) | 1.13 fold enrichment (6-mer frequency, TF over GST control) | 1.09 fold enrichment (6-mer frequency, TF over GST control) | 1.01 fold enrichment (6-mer frequency, TF over GST control) | 1.15 fold enrichment (6-mer frequency, TF over GST control) | 1.08 fold enrichment (6-mer frequency, TF over GST control) | 1.09 fold enrichment (6-mer frequency, TF over GST control) | 1.06 fold enrichment (6-mer frequency, TF over GST control)
TCCCGA | 1.31 fold enrichment (6-mer frequency, TF over GST control) | 1.37 fold enrichment (6-mer frequency, TF over GST control) | 2.34 fold enrichment (6-mer frequency, TF over GST control) | 1.36 fold enrichment (6-mer frequency, TF over GST control) | 1.25 fold enrichment (6-mer frequency, TF over GST control) | 1.42 fold enrichment (6-mer frequency, TF over GST control) | 1.26 fold enrichment (6-mer frequency, TF over GST control) | 1.59 fold enrichment (6-mer frequency, TF over GST control) | 1.29 fold enrichment (6-mer frequency, TF over GST control) | 1.34 fold enrichment (6-mer frequency, TF over GST control) | 1.21 fold enrichment (6-mer frequency, TF over GST control) | 1.29 fold enrichment (6-mer frequency, TF over GST control) | 1.37 fold enrichment (6-mer frequency, TF over GST control) | 1.35 fold enrichment (6-mer frequency, TF over GST control) | 1.52 fold enrichment (6-mer frequency, TF over GST control) | 1.26 fold enrichment (6-mer frequency, TF over GST control) | 1.22 fold enrichment (6-mer frequency, TF over GST control)
